Assay outcomes deposited in PubChem by The Scripps Research Institute Molecular Screening Center.
This is a sample that favours compounds with a hit; in the whole collection about 1.6% have one here.
HTR5A inv ag = HTR5A inverse agonists in luminescence cell assay, primary screen, counter-screen for OPRM1-OPRD1 heterodimer inverse agonist project, full-deck HTS. 5-hydroxytryptamine receptor 5A (Homo sapiens), P47898. HTR5A cell line, inverse agonism. inhibition, % at 9.3 µM. 340,000 compounds, 0.083% hits. AID 504634, 2011; in the data active means inhibition mostly above about 23%, no sharp cut-off; inactive means mostly below about 18%
Target sequence (P47898 whole entry, looked up): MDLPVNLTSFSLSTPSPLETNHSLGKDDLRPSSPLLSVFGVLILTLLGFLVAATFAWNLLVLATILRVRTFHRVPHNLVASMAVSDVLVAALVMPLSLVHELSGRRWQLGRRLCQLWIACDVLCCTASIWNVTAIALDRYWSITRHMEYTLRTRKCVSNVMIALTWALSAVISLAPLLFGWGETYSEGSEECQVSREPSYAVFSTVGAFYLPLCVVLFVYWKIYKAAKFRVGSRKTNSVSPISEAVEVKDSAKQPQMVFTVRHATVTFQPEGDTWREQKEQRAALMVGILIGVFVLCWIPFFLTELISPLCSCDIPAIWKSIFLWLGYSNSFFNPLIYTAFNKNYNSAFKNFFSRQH
OPRM1-OPRD1 ag = agonists of OPRM1-OPRD1 heterodimerization, primary screen, cell-based, luminescence; AID 504326, 2011; Mu-type opioid receptor (Homo sapiens) + Delta-type opioid receptor (Homo sapiens), …; 340,000 compounds, 0.3% hits; cells; activation, % at 9.3 µM; in the data active means activation above about 18%
HTR5A ag = HTR5A agonists in luminescence cell assay, primary screen, counter-screen for OPRM1-OPRD1 heterodimer agonist project, full-deck HTS; 5-hydroxytryptamine receptor 5A (Homo sapiens), P47898; activation, % at 9.3 µM; cell-based; 340,000 compounds, 0.61% hits; in the data active means activation mostly above about 9.5%, no sharp cut-off; inactive means mostly below about 7.6%
HTR2A ag = mouse Htr2a agonists via beta-arrestin recruitment, primary screen, cell-based, luminescence; 5-hydroxytryptamine receptor 2A (Mus musculus), P35363; CHO-K1 mHTR2A beta-arrestin complementation; percent of 30 µM serotonin response; activation, % at 7.6 µM; 360,000 compounds, 0.66% hits; AID 624169, 2012;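 active means activation above a run cutoff, the mean activation of all tested compounds plus 3 SD, cut at about 14% in these data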
OPRM1-OPRD1 inv = inverse agonists of MOR-DOR heterodimerization, primary screen, cell-based, luminescence; AID 504357, 2011; 340,000 compounds, 0.21% hits; cell-based MOR-DOR heterodimer luminescence, inverse agonism; Mu-type opioid receptor (Homo sapiens) + Delta-type opioid receptor (Homo sapiens), …; inhibition, % at 9.3 µM; in the data active means inhibition above about 22%, passing the limit was not always enough
MOR-DOR inv conf = inverse agonists of MOR-DOR heterodimerization, confirmation, cell-based, luminescence; shares compounds with OPRM1-OPRD1 inv; cells expressing OPRM1/OPRD1 heterodimer; inhibition, % at 9.3 µM; 580 compounds, 20% hits; AID 504900, 2011; in the data active means inhibition above about 32%
HTR5A inv count = HTR5A inverse agonists, counter-screen for OPRM1-OPRD1 inverse agonist project, cell-based, luminescence; 580 tested, under 10 active; shares compounds with OPRM1-OPRD1 inv; AID 504914, 2011; HTR5A-expressing cells, inverse agonism; inhibition, % at 9.3 µM; call rule not given here
Large screens that a line does not name were inactive (follow-up assays come after a bar, where shown).

c1cncc(-c2nnc(-c3cccnc3)nn2)c1	OPRM1-OPRD1 inv 86.3 | MOR-DOR inv conf inactive | HTR5A inv count inactive
Cc1ccc(C(=O)NNc2ncnc3c2cnn3C)cc1	none
Cc1cccc(-c2cc3c(nn2)-c2ccccc2C3=O)c1	OPRM1-OPRD1 inv 88.4 | MOR-DOR inv conf inactive | HTR5A inv count inactive
COc1ccccc1C(=O)NNS(=O)(=O)c1ccc(F)cc1	none
COc1ccc(-c2cc3c(nn2)-c2ccccc2C3=O)cc1	OPRM1-OPRD1 inv 91.2 | MOR-DOR inv conf 75.2 | HTR5A inv count inactive
CC(C)Cn1c(SCC(=O)NC2CC2)nc2ccccc21	none (no result: HTR5A inv ag, OPRM1-OPRD1 ag, HTR5A ag, OPRM1-OPRD1 inv)
O=C1Nc2ccc(F)cc2C12Nc1ccccc1-c1nnc(SCc3ccccc3)nc1O2 (stereo not drawn)	OPRM1-OPRD1 inv 79.3 | MOR-DOR inv conf 70.1 | HTR5A inv count inactive
O=C1c2ccccc2-c2nnc(-c3ccccc3)cc21	OPRM1-OPRD1 inv 97.0 | MOR-DOR inv conf 98.7 | HTR5A inv count inactive
CCc1nn(CC(=O)N2CCC(C)CC2)c(=O)c2cccn12	none
O=C(c1ccco1)C(O)c1ccco1 (stereo not drawn)	HTR5A inv ag 35.2, OPRM1-OPRD1 inv 69.7 | MOR-DOR inv conf inactive | HTR5A inv count inactive
O=C(Nc1ccc(N2CCCC2)cc1)c1ccc(Br)cc1	none
COc1ccc(CNC(=O)[C@]2(C)CCC[C@@]3(C)C4CC[C@@]5(C)C[C@]4(CCC32)CC5=O)cc1 (stereo partly drawn)	none
O=C(COC(=O)Cc1ccc(F)cc1)NC(=O)NC1CCCC1	none
O=C(Cn1cnc2c(OCc3ccccc3)ncnc21)NCCc1c[nH]c2ccccc12	none (no result: HTR5A inv ag, OPRM1-OPRD1 ag, HTR5A ag, OPRM1-OPRD1 inv)
O/N=C1\CCCc2ccccc21	none
C[C@@H](c1ccccc1)N1C[C@H](COCc2ccccc2)Oc2cc(N3CC[C@H](N(C)C)C3)ccc2S1(=O)=O	none (no result: HTR5A inv ag, OPRM1-OPRD1 ag, HTR5A ag, OPRM1-OPRD1 inv)
COc1cc2c(cc1OC)C(c1ccc(-c3cc(Cl)ccc3Cl)o1)=NCC2	none
c1ccc2c(c1)NC1(CCCCCC1)n1c-2nc2ccccc21	none
Cc1cccc2nc3c(nc12)-c1ccccc1C3=O	OPRM1-OPRD1 inv 39.6 | MOR-DOR inv conf inactive | HTR5A inv count inactive
CCOc1cc(/C=N/N=C(N)N)ccc1OCc1ccc(Cl)cc1	none
Cc1ccc(CSc2nnc3c(n2)OC2(Nc4ccccc4-3)C(=O)Nc3ccc(F)cc32)cc1 (stereo not drawn)	OPRM1-OPRD1 inv 78.7 | MOR-DOR inv conf 70.5 | HTR5A inv count inactive
CC(=O)Oc1ccc(OC(C)=O)c2c1CC(C)=C(C)C2	OPRM1-OPRD1 inv 38.8 | MOR-DOR inv conf 59.5 | HTR5A inv count inactive
O=C(C(=O)c1cccnc1)c1cccnc1	OPRM1-OPRD1 inv 35.6 | MOR-DOR inv conf inactive | HTR5A inv count inactive
NS(=O)(=O)c1ccc(-n2nc(C(=O)O)cc2-c2ccc(Cl)cc2)cc1	none
COc1ccc(S(=O)(=O)Nc2c(C)n(C)n(-c3ccccc3)c2=O)c(Cl)c1Cl	OPRM1-OPRD1 inv 31.0 | MOR-DOR inv conf inactive | HTR5A inv count inactive
CN(CC(=O)Nc1ccc(F)cc1)C(=O)CN1C(=O)c2cccc([N+](=O)[O-])c2C1=O	none
Cn1c(N=Nc2ccccc2)nc2ccccc21	OPRM1-OPRD1 inv 43.1 | MOR-DOR inv conf inactive | HTR5A inv count inactive
O=C1Nc2ccc(F)cc2C12Nc1ccccc1-c1nnc(SCc3ccccc3Cl)nc1O2 (stereo not drawn)	OPRM1-OPRD1 inv 77.6 | MOR-DOR inv conf 55.8 | HTR5A inv count inactive
COC(=O)Cc1nc(Nc2ccccc2)sc1C	none (no result: HTR5A inv ag, OPRM1-OPRD1 ag, HTR5A ag, OPRM1-OPRD1 inv)
CCn1c(C)nc2cc(C(=O)N/N=C/c3cccc(OC)c3O)ccc21	none
